Measurements from PubChem BioAssay.
“And” between values parts separate entries of the source, which are not always exact repeats. Identical values can stand only once. The source made the active and inactive calls.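 Rule for the calls, unless noted: active = inhibition at or above 50% relative to wild type and mutant plate controls; inactive = inhibition below 50%.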

Legend:
[1] = inhibitors of TNFa-induced NFkB p65 translocation, primary screen, imaging, HUVEC, MLSMR starter and 10KST1 sets (AID 438;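 active = inhibition above 20% together with a positive visual image hit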;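 note: compound added about 3h40 before a 20 min TNFalpha stimulation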;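 for inhibition: signal is the nuclear over cytoplasmic p65 intensity ratio per well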); settings: HUVEC TNFa-induced p65 nuclear translocation; cell count: measured here: nuclei count (cytotoxicity indicator), at 2.08 µM; inhibition: at 2 µM, stronger effect = higher value, 0% TNFa-plus-vehicle, 100% no-TNFa wells
[2] = inhibitors of mutant huntingtin aggregation, primary screen, imaging, exon1htt(103Q)mCFP cells, high-content imaging (AID 483;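 active = visual image review flags a hit and inhibition of aggregation exceeds 20%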;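 note: compound exposure lasted 3 days before fixation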;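 for nuclei count: percent of the per-plate median nuclei count of sample wells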); settings: exon1htt(103Q)mCFP cell line, aggregate imaging, at 2 µM; inhibition of aggregation: stronger effect = higher value; nuclei count: measured here: cell count, toxicity
[3] = inhibitors of E-selectin induction by TNFa, primary screen, imaging, HUVEC, immunofluorescence, MLSMR starter and 10KST1 sets (AID 487;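 active = visually confirmed hit in the image check and inhibition above 20%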;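 for inhibition: signal is fraction of cell area covered by stained E-selectin grains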;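 for nuclei count: 100% = median nuclei count of all wells on the same plate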); settings: HUVEC TNFalpha-induced E-selectin immunofluorescence imaging, at 2 µM; inhibition: stronger effect = higher value; nuclei count: measured here: cell number, toxicity
[4] = DUSP6 inhibitors restoring Erk phosphorylation by chemical complementation, primary imaging in DUSP6-transfected HeLa (AID 609;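 active = compounds giving at least 50% inhibition in the cell-based MKP-3 phosphatase rescue imaging test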;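 for inhibition: phospho-Erk level distribution per well compared with pooled transfected vehicle control wells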); settings: HeLa MKP-3 transfected, phospho-Erk imaging KS statistic, at 10 µM, cells stimulated with TPA for 15 min
[5] = biological target: Dual specificity protein phosphatase 6 (Homo sapiens) (UniProt Q16828); test: as above; settings: HeLa MKP-3 transfected, phospho-Erk imaging KS statistic; at 10 µM; stronger effect = higher value; cells stimulated with TPA for 15 min
Sequence of Dual specificity protein phosphatase 6 (Homo sapiens) (Q16828 whole entry, looked up): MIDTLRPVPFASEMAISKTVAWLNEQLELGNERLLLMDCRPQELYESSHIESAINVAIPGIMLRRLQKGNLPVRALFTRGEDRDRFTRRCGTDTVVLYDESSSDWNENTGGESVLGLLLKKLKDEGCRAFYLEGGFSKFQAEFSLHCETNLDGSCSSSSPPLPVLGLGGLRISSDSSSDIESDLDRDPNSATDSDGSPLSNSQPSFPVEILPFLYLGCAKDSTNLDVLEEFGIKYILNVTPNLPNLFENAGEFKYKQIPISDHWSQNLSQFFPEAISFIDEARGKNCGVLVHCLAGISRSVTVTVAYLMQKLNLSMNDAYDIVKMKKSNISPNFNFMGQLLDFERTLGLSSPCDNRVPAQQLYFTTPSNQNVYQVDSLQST

[6] = biological target: Voltage-gated potassium channel subunit beta-2 (Rattus norvegicus) (UniProt P62483); test: KvBeta enzyme negative modulators, primary screen, biochemical, NADPH fluorescence (AID 622;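 active = fluorescence slope higher than the sample average by over 3 SD, cut at about -0.22 in these data, passing the limit was not always enough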;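 note: slope of raw intensity against log time taken from 70 to 1610 s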); settings: recombinant KvBeta, 4-cyanobenzaldehyde reduction, at 10 µM, stronger effect = higher value
Sequence of Voltage-gated potassium channel subunit beta-2 (Rattus norvegicus) (P62483 whole entry, looked up): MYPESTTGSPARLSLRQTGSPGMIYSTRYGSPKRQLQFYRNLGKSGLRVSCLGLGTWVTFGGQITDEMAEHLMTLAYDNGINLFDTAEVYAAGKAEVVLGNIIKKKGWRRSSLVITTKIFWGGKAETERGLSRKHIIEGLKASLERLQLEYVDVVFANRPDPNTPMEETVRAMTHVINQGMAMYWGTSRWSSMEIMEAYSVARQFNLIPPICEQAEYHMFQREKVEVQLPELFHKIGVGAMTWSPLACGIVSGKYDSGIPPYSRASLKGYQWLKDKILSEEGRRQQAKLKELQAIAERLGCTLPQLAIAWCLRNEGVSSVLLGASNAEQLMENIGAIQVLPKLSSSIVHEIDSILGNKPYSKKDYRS

[7] = biological target: Voltage-gated potassium channel subunit beta-2 (Rattus norvegicus) (UniProt P62483); test: KvBeta positive modulators, primary screen, biochemical, NADPH fluorescence (AID 623;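 active = NADPH fluorescence slope more negative than the mean of all samples by about 3 SD, 99.7% confidence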;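 note: fluorescence intensity change per second fitted from 20 to 320 s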); settings: Recombinant KvBeta, NADPH fluorescence decrease slope, 10 min; at 10 µM; stronger effect = lower value
[8] = biological target: Alpha-2C adrenergic receptor (Homo sapiens) (UniProt P18825); test: modulators of alpha2C/GIRK thallium flux, primary screen, cell-based, HEK293 alpha2C/GIRK1/2 (AID 624;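 active = fluorescence slope after compound addition differing from the mean of all screened samples at 99.7% confidence, in either direction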;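 note: slope of fluorescence ratio to pre-addition baseline per second over 15 to 24 s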); settings: thallium flux BTC fluorescence, at 10 µM, actives lie on both sides
Sequence of Alpha-2C adrenergic receptor (Homo sapiens) (P18825 whole entry, looked up): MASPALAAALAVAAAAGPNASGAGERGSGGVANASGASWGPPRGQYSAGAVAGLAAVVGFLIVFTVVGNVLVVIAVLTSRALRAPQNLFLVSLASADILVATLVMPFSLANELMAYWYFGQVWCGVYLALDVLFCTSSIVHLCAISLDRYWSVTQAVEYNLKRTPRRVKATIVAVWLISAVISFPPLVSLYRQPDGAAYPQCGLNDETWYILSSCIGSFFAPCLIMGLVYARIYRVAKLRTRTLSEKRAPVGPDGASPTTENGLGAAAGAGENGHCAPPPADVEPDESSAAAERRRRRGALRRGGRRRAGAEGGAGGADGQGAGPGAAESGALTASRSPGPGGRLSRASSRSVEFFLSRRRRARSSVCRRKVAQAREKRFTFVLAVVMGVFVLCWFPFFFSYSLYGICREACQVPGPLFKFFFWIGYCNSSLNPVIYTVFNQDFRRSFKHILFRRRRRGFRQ

[9] = inhibitors of larval lipid processing in zebrafish, primary screen, whole organism, PED6 fluorescence, gall bladder and intestine (AID 686;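 active = a full or partial loss of lipid-probe fluorescence in the fish gall bladder, intestine or both, judged by eye; inactive = no fluorescence loss, or compound toxic to the fish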;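 note: larvae 5 to 7 days old with five fish per well; signal comes from phospholipase A2 cleavage of quenched PED6 carried via bile; overnight exposure to compound and PED6 before scoring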); settings: Zebrafish larvae PED6 lipid processing, fluorescence scoring; screened at 20 µM (by protocol)
[10] = inhibitors of Chlamydomonas gravitaxis, primary screen, whole organism, Chlamydomonas reinhardtii, WT vs cilia-less mutant, absorbance, 96-well (AID 463189); settings: OD600 absorbance, 2 days, at 10 µM, stronger effect = higher value;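 note: 0% = wild type cc124 cells in DMSO and 100% = ciliumless bld1 mutant cells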
[11] = inhibitors of Sendai virus-induced IRF3 signaling, primary screen, TLR/RLR signaling modifier project, cell-based, Sendai virus stimulus, luciferase, 10K MLSCN set (AID 602276;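 active = inhibition at or above 50% at 10 µM; inactive = inhibition below 50%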;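 note: firefly luciferase from ISG56 promoter only with Renilla not read in this screen; 0% = Sendai virus plus DMSO and 100% = medium plus DMSO without virus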); settings: HEK293 RL24 IRF3 luciferase reporter, at 10 µM, stronger effect = higher value
[12] = inhibitors of poly I:C-induced TLR3 signaling, primary screen, cell-based, poly I:C stimulus, luciferase, 10K MLSCN set (AID 602277;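 active = inhibition of the reporter signal at or above 50%; inactive = inhibition below 50%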); settings: HEK293-TLR3 RL24 IRF3 luciferase reporter, at 10 µM, stronger effect = higher value
[13] = measured here: cell density z-score
[14] = measured here: nuclear c-Myc green intensity z-score
[15] = measured here: nuclear pErk red intensity z-score, stronger effect = higher value

Structure (SMILES)	cell count [1]	inhibition [1]	inhibition of aggregation [2]	nuclei count [2]	inhibition [3]	nuclei count [3]	z-score [4, 13]	z-score [4, 14]	z-score [4, 15]	inhibition [5]	fluorescence slope [6]	NADPH fluorescence slope [7]	slope [8]	outcome [9]	inhibition [10]	inhibition [11]	inhibition [12]
C[C@]12CCC(=O)C=C1CC[C@@H]1[C@@H]2CC[C@@]2(C)[C@H]1CC[C@]2(O)C(=O)CO	695	0.6% (inactive)	27.5% (inactive)	102%	-97.9% (inactive)	125%	0.881	0.613	-1.07	8% (inactive)	-0.52 (inactive)	-6.8e-05 (inactive)	0.00434 (inactive)	inactive	-0.27% (inactive) and -16.6% (inactive)	5.65% (inactive)	35.1% (inactive)
Cn1ncc2c(Nc3ccccc3Br)ncnc21	339	-21% (inactive)	21.2% (inactive)	99.3%	-72.4% (inactive)	128%	0.246	-0.649	-0.252	14% (inactive)	-0.443 (inactive)	-2.6e-05 (inactive)	0.00658 (inactive)	inactive	13.6% (inactive)	2.79% (inactive)	-6.76% (inactive)
CCOC(=O)N1CCN(c2ncnc3c2[nH]c2ccc(OC)cc23)CC1	520	-6% (inactive)	2.6% (inactive)	109%	6.4% (inactive)	100%	1.15	-0.635	1.15	0.671% (inactive)	-0.222 (inactive)	-4.8e-05 (inactive)	0.00434 (inactive)	inactive	8.03% (inactive)	-1.93% (inactive)	-5.19% (inactive)
CCC(CC)C1C(C#N)=C(N)Oc2n[nH]c(C)c21 (stereo not given)	565	-2.9% (inactive)	-28.3% (inactive)	102%	-21.1% (inactive)	112%	-1.42	-0.486	0.51	5.57% (inactive)	-0.492 (inactive)	-0.000106 (inactive)	0.00492 (inactive)	inactive	-5.48% (inactive)	41.8% (inactive)	50% (inactive)
COC(=O)c1ccc(C2NC(C(=O)O)CS2)cc1 (stereo not given)	652	-14.6% (inactive)	3.9% (inactive)	107%	-8.7% (inactive)	139%	-0.228	-1.99	-1.57	-9.66% (inactive)	-0.4 (inactive)	-2.2e-05 (inactive)	0.00581 (inactive)	inactive	5.15% (inactive)	14.2% (inactive)	18.9% (inactive)
Cc1nc2c(c(=O)n1CC1CCCO1)c1nc3ccccc3nc1n2CC(C)C (stereo not given)	460	-4.3% (inactive)	12.6% (inactive)	107%	-42.3% (inactive)	96.8%	1.43	1.1	-2.3	9.42% (inactive)	-0.449 (inactive)	-6.4e-05 (inactive)	0.00602 (inactive)	inactive	0.529% (inactive)	20.9% (inactive)	22.8% (inactive)
Cn1nnnc1SCC1=C(C(=O)O)N2C(=O)[C@@H](NC(=O)[C@H](O)c3ccccc3)[C@H]2SC1	634	-4% (inactive)	-4.8% (inactive)	106%	-44% (inactive)	107%	1.21	1.9	-1.92	11.3% (inactive)	-0.45 (inactive)	-5.3e-05 (inactive)	0.00577 (inactive)	inactive	22.9% (inactive)	10.3% (inactive)	42% (inactive)
CC1=C(/C=C/C(C)=C/C=C/C(C)=C/C(=O)O)C(C)(C)CCC1	678	3.5% (inactive)	-22.6% (inactive)	97.6%	-69% (inactive)	121%	-0.898	1.94	-1.68	19% (inactive)	-0.448 (inactive)	-4.4e-05 (inactive)	0.00401 (inactive)	inactive	8.28% (inactive) and -12% (inactive)	-11.8% (inactive)	-27.2% (inactive)
CN1[C@@H](CC(=O)c2ccccc2)CCC[C@H]1C[C@H](O)c1ccccc1	617	-3.2% (inactive)	-2.2% (inactive)	96.2%	-81.3% (inactive)	120%	-0.242	-0.85	0.339	21.2% (inactive)	-0.436 (inactive)	-0.000135 (inactive)	0.00528 (inactive)	inactive	1.79% (inactive) and -5.55% (inactive)	8% (inactive)	31.3% (inactive)
CCCNC(=O)NS(=O)(=O)c1ccc(Cl)cc1	639	-5.9% (inactive)	14.1% (inactive)	84.6%	-56.7% (inactive)	120%	-0.235	0.988	1.2	-0.493% (inactive)	-0.477 (inactive)	-1.5e-05 (inactive)	0.00564 (inactive)	inactive	-16% (inactive) and -6.85% (inactive)	-0.0514% (inactive)	14.7% (inactive)
